Here are results for 90 sequences from the OligoGym collection.

Some targets named below: COL20A1; COG2; COL16A1; COL4A3BP; COPS7A; COX4I2; COX10; COX6B2; COX19; CREG1; CRIPAK; CREB5; CROT.
Holding throughout (experiment): pooled miR-30 sensor sort-seq; sequence = guide strand
What all share (details): shRNA
Note: reference of the scale not given here.

TAGAGCCTGACCTTGGAGCGGC registered a sensor-assay potency score (higher = more potent) in the experiment with COL20A1 of -0.375. On the same count and under the same terms, under TTGAAGAGCGTGAAGGTCGGGG stands 0.169.

TTTCTCATGAAATGCATCGGGA registered a sensor-assay potency score (higher = more potent) with COG2 of -0.465. For TTTAATACATCTGACACGGTTT, the sensor-assay potency score (higher = more potent) with COG2 was -0.235. With TTTCTTCAGCAGTAGTGTCAGC, the sensor-assay potency score (higher = more potent) with COL16A1 is -0.871. On to AGCAGTGTGCACATCGTCCTGG, for which, in the experiment with COL20A1, the sensor-assay potency score (higher = more potent) was -0.7.

In turn, TCAATCACAAACTCCCTCCGAG registered a sensor-assay potency score (higher = more potent) with COL20A1 of 0.439. ATCTCTTGTCTGATGAACCTCT: the sensor-assay potency score (higher = more potent) in the experiment with COL16A1 is -0.329. As for TATCTGAACTTGGAAATGCTAC, the sensor-assay potency score (higher = more potent) with COL20A1 was -0.775. Take TTGACAAACACAGAGTATCGTG: the sensor-assay potency score (higher = more potent) with COG2 was -0.356.

Turning to ATGCAGGACACAAAGTCGCCAT, the sensor-assay potency score (higher = more potent) in the experiment with COL16A1 was -0.876.

TTCCAATTTGAGTCCTTCCTGC showed a sensor-assay potency score (higher = more potent) in the experiment with COL16A1 of 0.311. On the same count and under the same terms, with TCGAACACAGTCATTGCCCCGT the figure was -0.664; with TTTAATGATCTCTTGTCTGATG, -0.368. For TTTTAATGATCTCTTGTCTGAT, in the experiment with COL16A1, the sensor-assay potency score (higher = more potent) was -0.328.

For AAGTGTGACATTGCTGTCCCGG, the sensor-assay potency score (higher = more potent) with COL16A1 was -0.502. Take TGAACCTCTTGATTTCATCATA: the sensor-assay potency score (higher = more potent) with COL16A1 was -1.14. In the experiment with COL16A1, TTGAAGGCCAGGCAATCCGGGG displayed a sensor-assay potency score (higher = more potent) of -1.21. As to TTGTCTGATGAACCTCTTGATT, the sensor-assay potency score (higher = more potent) with COL16A1 is -1.11. In the experiment with COL20A1, TAGACGTCACTGACCCGTCTTG displayed a sensor-assay potency score (higher = more potent) of -0.759.

Consider TTGAACTTGCTCTCTTCCCAGG, for which the sensor-assay potency score (higher = more potent) with COL20A1 was -1.19. TTGAAACAGATACCACGTCTTC had a sensor-assay potency score (higher = more potent) with COL16A1 of -0.641. The sequence TGGTTTGCCACAGTCACCCTTA gave a sensor-assay potency score (higher = more potent) in the experiment with COL16A1 of -0.19. In turn, TTGTAGGAAAGTCATCTTCATC had a sensor-assay potency score (higher = more potent) with COL4A3BP of -1.71. Regarding TACACTTTACTTTAGCAGCCAG, the sensor-assay potency score (higher = more potent) with COPS7A is -0.419.

The sequence TAGGGGGACATCTTCCCCCCAC came in with a sensor-assay potency score (higher = more potent) with COX4I2 of -1.04.

With TTCAGTGGTGTGTAGCAGCAGG, the sensor-assay potency score (higher = more potent) with COX10 is -0.511. Sequence TTGTTTAACTCTCCCACCCCGA came in with a sensor-assay potency score (higher = more potent) with COX10 of -0.416. In the case of TAGTCCAGGAAGTTCTGGTAGC, the sensor-assay potency score (higher = more potent) with COX6B2 was -0.67. On to TCAGCGTTGAGTTCTGTGCAGA, for which the sensor-assay potency score (higher = more potent) with COX4I2 was -0.281. In the experiment with COX6B2, TGATCTGCTCGTTCCAGCTCTC showed a sensor-assay potency score (higher = more potent) of -0.561. The sequence ATTATTGTTATGAAGACACTTC displayed a sensor-assay potency score (higher = more potent) with COX19 of 0.267. With TCGTCCGTCAAGGTGATCGGCT, the sensor-assay potency score (higher = more potent) in the experiment with COX4I2 is -1.37. For ATGAATTTCTCTTTAAAGCTTT, the sensor-assay potency score (higher = more potent) with COX19 is -0.368.

Take TGGTAGTCCAGGAAGTTCTGGT: the sensor-assay potency score (higher = more potent) in the experiment with COX6B2 is -0.611. On the same count and under the same terms, under TTACGGATCTGGTTCTGGCTGG stands 0.238.

TTGAGTTCTGTGCAGAAGGGCT had a sensor-assay potency score (higher = more potent) in the experiment with COX4I2 of -0.914. TCGTTCCAGCTCTCCACCCAGC came in with a sensor-assay potency score (higher = more potent) with COX6B2 of -1.49. In the experiment with COX6B2, TTGATCTGCTCGTTCCAGCTCT yielded a sensor-assay potency score (higher = more potent) of -0.259. As to TACACGCGGAAATAGTACTCGC, the sensor-assay potency score (higher = more potent) with COX6B2 is -0.697.

In the experiment with COX4I2, TGAAGAAGAAGACACAACCCAT displayed a sensor-assay potency score (higher = more potent) of -0.804. TTCTGCACAAAGCATTTTCAAA: the sensor-assay potency score (higher = more potent) in the experiment with COX19 was -1.5. TCTAGTTCTATCAATTCCTTTT yielded a sensor-assay potency score (higher = more potent) with COX10 of -0.971. In the experiment with COX6B2, TCCCGTTCTTGATCTGCTCGTT registered a sensor-assay potency score (higher = more potent) of -0.329.

As for TTCCTCAGCACCAAGCTCCAGG, the sensor-assay potency score (higher = more potent) with COX4I2 is -0.515. With TACGGATCTGGTTCTGGCTGGG, in the experiment with COX6B2, the sensor-assay potency score (higher = more potent) is -0.241. Take TATTGTTATGAAGACACTTCAT: in the experiment with COX19, the sensor-assay potency score (higher = more potent) was found to be 0.108.

For TAGTACTCGCAGGGCTGCGTGC, the sensor-assay potency score (higher = more potent) with COX6B2 is -1.22. In the case of TTTTACATTCACCTAAGTGATC, in the experiment with COX19, the sensor-assay potency score (higher = more potent) is -1.57. Turning to TTCTTCTCATAGTCCCAGCGGG, the sensor-assay potency score (higher = more potent) with COX4I2 was -0.678. For the sequence TCTCATTGAACTGGAGCCGGTA, the sensor-assay potency score (higher = more potent) in the experiment with COX4I2 was -1.09. With TTCATCTCCGCAAAGGTCTCAT, the sensor-assay potency score (higher = more potent) with COX4I2 is -0.117. TAAATATTCTTTTGATTCCTTT gave a sensor-assay potency score (higher = more potent) in the experiment with COX19 of -0.553. Take ATCAATTTTCTCTCCATCCTGC: the sensor-assay potency score (higher = more potent) with COX19 was found to be 0.0848. On to AAAGGTCTCATTGAACTGGAGC, for which the sensor-assay potency score (higher = more potent) with COX4I2 is -0.86. Sequence TCCACCTTTCCTCAGCACCAAG registered a sensor-assay potency score (higher = more potent) with COX4I2 of -2.06. As to TTCTTGATCTGCTCGTTCCAGC, in the experiment with COX6B2, the sensor-assay potency score (higher = more potent) is -0.0146. The sequence TTCCAGCTCTCCACCCAGCTGA showed a sensor-assay potency score (higher = more potent) with COX6B2 of -0.84. In the experiment with COX19, TTCCACTAGTCAAGTCTCCAAA displayed a sensor-assay potency score (higher = more potent) of -0.858. For the sequence TAAAGCTTTTACATTCACCTAA, the sensor-assay potency score (higher = more potent) in the experiment with COX19 worked out at 0.0153. For the sequence TAGTCAAGTCTCCAAATCCCAG, the sensor-assay potency score (higher = more potent) with COX19 was -1.71.

In turn, TTCATGTCCAGCATGCGCTGCA returned a sensor-assay potency score (higher = more potent) in the experiment with COX4I2 of 0.312. Sequence TTGAAATGAGGAAACTGCCAGG displayed a sensor-assay potency score (higher = more potent) in the experiment with COX10 of -0.59. Sequence ATTGTTATGAAGACACTTCATG showed a sensor-assay potency score (higher = more potent) in the experiment with COX19 of -0.941. On the same count and under the same terms, under TTCACCTAAGTGATCCAGCGGG stands -0.488. For the sequence ATATTGGTTATATTCAACTTAG, the sensor-assay potency score (higher = more potent) with CREG1 is -1.21. Still for that read-out and setting: under TTGTGGATCAAATCCATGTTTC stands -1.13. As for TTCACCTTGGTCACAGTTCCTG, the sensor-assay potency score (higher = more potent) in the experiment with CREG1 was -0.406. Turning to ACCTACAGAACCACCATGCCAG, in the experiment with CRIPAK, the sensor-assay potency score (higher = more potent) is -1.69. The sequence TTAAGTATAGCTTAGCTGCTGC returned a sensor-assay potency score (higher = more potent) with CREB5 of -0.267. With TACACTTCTACAAGAAAGCTGT, the sensor-assay potency score (higher = more potent) with CREB5 turned out to be 0.523.

Take TTTCATAGCAACAACCAGGGTG: the sensor-assay potency score (higher = more potent) with CROT is 0.143. TTCTTGCAGAAGTTGGTCTGTG returned a sensor-assay potency score (higher = more potent) with CREG1 of -0.659.

In the experiment with CREB5, TTGAACTGAGCTATTTTTCTGG had a sensor-assay potency score (higher = more potent) of 0.269. In the experiment with CRIPAK, TACGGTAACAGCGTCTGACTCG gave a sensor-assay potency score (higher = more potent) of -0.0922.

As for TGATGGTATACGAACATCCAGA, the sensor-assay potency score (higher = more potent) with CROT was -1.05.

In the case of TCACCTTGGTCACAGTTCCTGA, the sensor-assay potency score (higher = more potent) with CREG1 was -0.428. With TACAGAACCACCATGCCAGGGC, the sensor-assay potency score (higher = more potent) with CRIPAK came out at 0.653. In the experiment with CROT, TTCATAGCAACAACCAGGGTGT came in with a sensor-assay potency score (higher = more potent) of 0.163.

For TTGTCTGAGAAGCTCTGGCGGG, in the experiment with CROT, the sensor-assay potency score (higher = more potent) was -0.935. With TTTGCAATATCCATTTCTGTTT, the sensor-assay potency score (higher = more potent) with CREG1 was -1.42. Sequence TATAAAAGGGATCCTTGACATA gave a sensor-assay potency score (higher = more potent) with CRIPAK of -1.08. Same read-out and setting: with TCGACATGTGTGAGCAGGCGGG the figure was -1.62; with TAACAGCGTCTGACTCGGCCGG, -0.738. TTCTAATTGAGTCCCTTCCTTT returned a sensor-assay potency score (higher = more potent) with CROT of -0.88. For the sequence TCCAATAACAGGTCAACTCTAT, in the experiment with CREG1, the sensor-assay potency score (higher = more potent) is -0.715. Turning to TTGTAACATCTTTTGCTGCCGC, in the experiment with CROT, the sensor-assay potency score (higher = more potent) was -0.495. In the experiment with CRIPAK, ACCATGAGTAGAATGTACGGTA had a sensor-assay potency score (higher = more potent) of -1.4. For the sequence TTTTCTTATATTCTTCTTGATT, in the experiment with CROT, the sensor-assay potency score (higher = more potent) is -1.35. In the experiment with CREG1, TTTGTGGATCAAATCCATGTTT yielded a sensor-assay potency score (higher = more potent) of -0.755.
